Bioassay records (PubChem)
dFosB act: activators of mouse delta FosB homodimer; activation, % at 25 µM; purified delta FosB, TAMRA-CDK5 oligo fluorescence polarization; percent of positive-control signal above neutral wells; 340,000 tested, 0.99% active;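 active means mean activation above about 17%, with every replicate also reaching it, limit read from the data, passing the limit was not always enough; inconclusive means only one of the two conditions met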
Target sequence (P13346 whole entry, looked up): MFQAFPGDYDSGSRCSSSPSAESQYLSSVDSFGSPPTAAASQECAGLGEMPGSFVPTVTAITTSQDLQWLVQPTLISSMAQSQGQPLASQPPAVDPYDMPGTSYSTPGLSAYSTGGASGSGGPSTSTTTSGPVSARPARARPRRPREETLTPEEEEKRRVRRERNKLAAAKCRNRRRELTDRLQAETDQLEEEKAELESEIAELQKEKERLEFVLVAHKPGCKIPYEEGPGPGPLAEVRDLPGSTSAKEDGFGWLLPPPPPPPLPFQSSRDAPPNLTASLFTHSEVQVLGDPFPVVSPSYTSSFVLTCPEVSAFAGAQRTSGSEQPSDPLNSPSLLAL
NR3A LBD binder: NR3A (human) ligand-binding domain modulation; Tm shift relative to glycine control, % at 25 µM; 340,000 tested, 2.5% active; NR3A LBD differential scanning fluorimetry, Tm shift; 0% = protein alone, 100% = glycine-bound protein;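 active means melting temperature shift of at least 10% of the positive control shift, at one fixed dose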
Rpn11 block: blocks the human proteasome subunit Rpn11. human 26S proteasome, Ub4-pepOG fluorescence polarization; 20S core pre-blocked with epoxomicin. inhibition, % at 20 µM. 360,000 tested, 0.59% active. AID 588493;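 active means inhibition at 20 µM, scaled to each plate's controls, above about 33%, limit read from the data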
TPT1 inh: blocks Candida albicans tRNA 2'-phosphotransferase. recombinant caTPT1, FP RNA substrate dephosphorylation. 300,000 tested, 0.81% active. inhibition, % at 5 µM. AID 1962;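 active means inhibition above the mean of all tested compounds plus 3 SD, set per screening campaign, cut at about 24% in these data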;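 further: plate controls were DMSO alone for no effect and ferristatin control at 100 nM for full effect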
EBNA-1 inhibitor: blocks EBNA-1 binding to DNA | AID 1950 | 300,000 tested, 0.34% active | EBNA-1 DNA binding, fluorescence polarization | inhibition, % at 14.8 µM; in the data active means inhibition above about 28%
ZTA DNA inh: ZTA (EBV) inhibition in EBNA-1 counter-screen; inhibition, % at 11 µM; ZTA-DNA binding, fluorescence polarization; 320,000 tested, 0.15% active; in the data active means inhibition above about 33%
Target sequence (P03206 whole entry, looked up): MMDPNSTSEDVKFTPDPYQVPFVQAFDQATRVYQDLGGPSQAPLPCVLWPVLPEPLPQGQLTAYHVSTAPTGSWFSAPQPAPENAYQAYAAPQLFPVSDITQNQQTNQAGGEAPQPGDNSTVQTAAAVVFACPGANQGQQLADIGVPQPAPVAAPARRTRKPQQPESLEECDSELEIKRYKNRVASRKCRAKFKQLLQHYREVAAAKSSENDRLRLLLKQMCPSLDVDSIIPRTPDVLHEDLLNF
* = called active by the depositor; u = inconclusive; x = no result shown. In the library only some 4.5% were active in any assay of this set; here they are far more common.

SMILES | dFosB act | NR3A LBD binder | Rpn11 block | TPT1 inh | EBNA-1 inhibitor | ZTA DNA inh
Cc1ccc(-c2nn(-c3ccccc3)cc2/C=C2\SC(=S)N(CC(=O)O)C2=O)cc1 | -19 | 3 | 14 | 1 | -8 | 19
Cc1ccnc(OC(C(=O)O)C(OCCc2ccccc2)(c2ccccc2)c2ccccc2)n1 (stereo unspecified) | -13 | -1 | -22 | -1 | 5 | 0
Cc1cc(C)cc(C(=O)NCC(=O)OCC(=O)N2CCCC2)c1 | x | x | -1 | x | x | x
Cc1cccc(C2(c3cccc(C)c3)CC2C(=O)Nc2ccc([N+](=O)[O-])cc2O)c1 (stereo unspecified) | 7 | 15* | -4 | 1 | 10 | 15
Cc1ccc(-c2n[nH]c(=S)n2/N=C/c2sccc2C)cc1 | u | 15* | 8 | -5 | 15 | -2
N#Cc1c(N)[nH]c2ccc(Sc3ccccc3)cc12 | -5 | 109* | -3 | x | x | x
Cc1ccc(S(=O)(=O)Nc2cc(C)cn(Cc3ccccc3)c2=O)cc1 | -10 | -1 | 27 | 12 | 12 | 1
Cc1ccc2nc(SCC(=O)c3c(C)[nH]c4ccccc34)[nH]c2c1 | u | 12* | 4 | 1 | 3 | 10
CCN(C(=O)COC(=O)C1CCN(S(=O)(=O)c2ccc3c(c2)OCCO3)CC1)C1CCCCC1 | -14 | 2 | 0 | 3 | 4 | 5
CSc1cccc(NC(=O)Nc2nc3c(C)cccc3s2)c1 | 12 | 18* | 5 | -3 | 9 | 9
COc1ccc(NC(=O)C2CCC(=O)N2C(=O)OCc2ccccc2)cc1 (stereo unspecified) | -2 | 11* | -2 | -2 | -17 | 14
COc1ccc(C(=O)Nc2ccc(Nc3ccccc3)cc2)cc1[N+](=O)[O-] | -2 | 28* | 1 | 2 | -6 | -2
O=C(Nc1ccc(F)cc1)C1CCCN(S(=O)(=O)c2ccc3[nH]c(=O)ccc3c2)C1 (stereo unspecified) | 18* | -1 | -1 | 1 | 1 | -10
CC[n+]1c(/C=C/c2ccc(OC)c(OC)c2)ccc2ccccc21 | -6 | 1 | 16 | 15 | -3 | -19
Cc1nn(C2CC(O)C(O)C(CO)O2)c(=O)[nH]c1=O (stereo unspecified) | -4 | 4 | 0 | x | x | x
CCCCn1c(-c2ccccc2)cnc1SCC(=O)NCCc1ccc(OC)c(OC)c1 | -15 | -2 | 2 | 1 | 6 | -13
O=c1[nH]c(=S)[nH]cc1Oc1ccc(Br)cc1Br | -6 | 0 | -1 | x | x | x
CC(=O)Nc1ccc(C2=NNC(=Nc3cccc(S(=O)(=O)N(C)C)c3)SC2)cc1 | -10 | 12* | 15 | 1 | -3 | 7
CC(CCCN1CCCC1)Nc1ccnc2cc(Cl)ccc12 (stereo unspecified) | 42* | 3 | -7 | x | x | x
COc1cccc(-c2ccc(NC(=O)C3CCCN(Cc4ccco4)C3)cc2)c1 (stereo unspecified) | -15 | -4 | -3 | 0 | 8 | 7
COc1cccc(/C=C/C(=O)c2cccc([N+](=O)[O-])c2)c1OC | -5 | 10* | 5 | 0 | -4 | -4
O=c1[nH]c2ccc(Br)cc2o1 | 5 | 11* | 2 | x | x | x
O=C(Nc1ccc2nn(-c3ccccc3)nc2c1)c1ccc2c(c1)OCCO2 | 1 | 21* | 6 | 2 | 14 | 24
Cc1ccc(S(=O)(=O)NCC(=O)OCC(=O)NC(=O)NC2CCCC2)cc1 | 0 | -2 | -2 | 0 | -2 | -13
Cc1cccc(S(=O)(=O)N(CC(=O)Nc2ccccc2C)Cc2ccco2)c1 | -8 | 11* | -7 | -6 | 8 | 12
SMILES | dFosB act | NR3A LBD binder | Rpn11 block | TPT1 inh | EBNA-1 inhibitor | ZTA DNA inh
CCO[C@@H]1OC(C(=O)N2CCN(Cc3ccccc3)CC2)=C[C@H](c2cn(C(C)=O)c3ccccc23)[C@H]1CCCO | 3 | 12* | 9 | -2 | 3 | -8
COCCCNC(=S)Nc1c(C)cc(C)cc1C | -1 | 0 | -5 | 3 | 4 | -2
O=C(Nc1ccc(/C=C/c2nc3ccccc3o2)cc1)c1cccc(C(F)(F)F)c1 | -13 | 17* | 14 | -2 | 12 | 2
Cc1nnn(-c2nonc2N)c1C(=O)N/N=C/c1cccc2ccccc12 | 9 | 33* | 7 | 1 | -1 | 12
CC1CC(C#N)N(N(C)C)C1=C(C#N)C#N (stereo unspecified) | -3 | 17* | -1 | -3 | 1 | 6
COc1ccc(/C=C/C(=O)Nc2ccccc2C(=O)O)cc1 | -5 | 20* | -12 | 1 | -2 | 1
Cc1ccc(S(=O)(=O)N(C)C)cc1NC(=O)CCNC(=O)c1ccco1 | -8 | -4 | 5 | -1 | -12 | -8
CN(C)c1ccc(/C=C/c2cc[n+](C)cc2)cc1 | 32* | -1 | x | 11 | 4 | -4
COc1ccc2[nH]c(C)c(CCNc3ccc(C(F)(F)F)cc3[N+](=O)[O-])c2c1 | 3 | 19* | 2 | -5 | -14 | -18
COc1cccc(NC(=O)CN(C)CC(=O)NC(C)c2ccccc2)c1 (stereo unspecified) | 2 | -2 | -5 | 2 | 0 | 3
CC(=O)c1cccc(S(=O)(=O)NCCC(=O)O)c1 | -1 | -92 | -10 | 2 | -1 | -15
Nc1cc2c(cc1Cl)-c1ccc([N+](=O)[O-])cc1C2=NO | 11 | 477* | 30 | x | x | x
O=c1c(O)c(-c2ccc(O)c(O)c2)oc2cc(O)cc(O)c12 | -7 | 22* | 18 | 8 | 7 | 8
O=C1CC(N2CCOCC2)C(=O)N1c1cc(Cl)cc(Cl)c1 (stereo unspecified) | -4 | 0 | 5 | -1 | -1 | -20
COc1ccc(-c2csc(/C(C#N)=C\c3ccc(OC)c([N+](=O)[O-])c3)n2)cc1 | -3 | 33* | x | 0 | 12 | -6
O=C(CSc1nccc(=O)[nH]1)NC1CCCCCC1 | 2 | 3 | -10 | x | x | x
CCN(N=O)[C@@H](Cc1ccccc1)CN(N=O)[C@@H](Cc1ccccc1)CN(C)N=O | -7 | -3 | -7 | -1 | 4 | -2
Cc1cc(C)cc(NC(=O)Nc2ccc(-n3ccc(C(F)(F)F)n3)cc2)c1 | 14 | 17* | -4 | 0 | 0 | 0
COc1cc(NC(=O)Cn2nc(C(F)(F)F)c(Br)c2C)cc([N+](=O)[O-])c1 | -1 | 21* | -1 | -3 | 2 | -6
c1ccc(-c2nc(-c3cccnc3)cs2)cc1 | -18 | 0 | 3 | x | x | x
CC(/C=N/NC(=O)c1ccccc1F)=C\c1ccccc1 | -7 | 1 | -1 | 2 | 2 | 2
CC(NC(=O)C1CCC(CNS(=O)(=O)c2ccccc2)CC1)c1ccc2c(c1)OCCO2 (stereo unspecified) | x | x | x | -3 | 1 | 13
Cc1cc(Nc2ccc(F)c(F)c2)nc(-c2ccccc2O)n1 | 3 | 23* | 7 | 1 | -1 | 0
